Test results from the OligoGym collection.

Each sequence was assayed against RHOH (assay: pooled miR-30 sensor sort-seq; sequence = guide strand). Details: shRNA.
Note: reference of the scale not given here.

Row | Sequence | sensor-assay potency score (higher = more potent)
1 | TACACTGTGGGCTTGTAGGCCT | -0.53
2 | TTCTTCAAGTTCAGGAATGAGT | -0.86
3 | AACACCTGCTGTACTCCCCGAT | -0.621
4 | TTCCATGGCATTGACGCAGGAG | 0.27
5 | TTGATGGAGAAGAGCCTCCTTC | -0.911
6 | TAGGCCTCCGGGAAGGTCTCGG | -0.658
7 | AAGGTCTCGGAGGTGAAGCGCA | -0.81
8 | TGTGTTCTCGTACACTGTGGGC | -1.21
9 | TGTTCTCGTACACTGTGGGCTT | -0.393
10 | TTCTCGTACACTGTGGGCTTGT | -0.506
11 | TTGTAGAGTGTAGTTAGTGAAA | -1.62
12 | TAAGGGCTGAGCACTCCAGGTA | -0.636
13 | TTGACGGCAGTTCGGACGGCGC | -1.65
14 | TAGCACATCAGCACCACGTCTG | 0.265
15 | AAACACCTGCTGTACTCCCCGA | -0.993
16 | TTCTGAAGGCGTCATTGCCGGC | -1.35

What follows are sequences tested against RHOJ in the same assay as above. Details: shRNA.

Row | Sequence | sensor-assay potency score (higher = more potent)
17 | TAGCACTGTGCTCCGATCGCTT | -0.602
18 | TTGACTTTGTTTTTGATGCGAT | -0.0639
19 | ATAGTGGTCAAACACAGTGGGC | -0.911
20 | TTCTTCTCGTCGTTGCCCCTGC | -0.309
21 | TTCTGAGTCAGAGCTGAACATT | -1.66
22 | TTTCTCTTTCATATACAGCAAA | -0.918
23 | TTTGAGACCTTTCTGAGTCAGA | -0.62
24 | TCAACATCTTCTTCTCGTCGTT | 0.0564
25 | TTCTCTTTCATATACAGCAAAC | -1.56
26 | TTCAACATCTTCTTCTCGTCGT | 0.937
27 | TTGGCTGCCATTCTCATCCCTG | -0.433
28 | AACATCTTCTTCTCGTCGTTGC | 0.438

The sequences below were run against RIC8A in the same assay as above. Details: shRNA.

Row | Sequence | sensor-assay potency score (higher = more potent)
29 | TACACTCTCCTTCAGCCTGTGT | -1.16
30 | TTCACTCCCATGAACTCCGTGG | 0.138
31 | TTTGAGGATCTCCATGGCCCGC | -1.76
32 | TACAACATCCATGTCTGCGGAC | -0.737
33 | AAGAACTGGACATCGTGGGGGA | 0.415
34 | TAGTCTCGCACATGGCATCCTG | -1.08
35 | TGGGCCTTCAGGAACTTCCTGG | -0.964
36 | TTTCAGCTCCTGAAACAGCTGC | -0.481
37 | TTGTTCCGCAGCATCTCCCCAA | -0.652
38 | TTCTAGCACAAGAAGACCGTTG | 0.199
39 | TTGGGCATCATCAAACGTGAAG | -0.89
40 | AACATCCAGACACTTGAGGGGC | -0.627
